Results as given in ChEMBL document CHEMBL1157539, “Thousands of chemical starting points for antimalarial lead identification” (Nature, 2010).

Experiments:
Format in all cases: functional
Plasmodium falciparum [1] = assay: GSK_TCMDC: Inhibition of Plasmodium falciparum 3D7 in whole red blood cells, using parasite LDH activity as an index of growth. Test compounds present at 2uM
Plasmodium falciparum [2] = assay: GSK_TCMDC: Inhibition of Plasmodium falciparum Dd2 in whole red blood cells, using parasite LDH activity as an index of growth. Test compounds present at 2uM
HepG2 = assay: GSK_TCMDC: Percent inhibition of human HepG2 cell line. Test compounds present at 10uM.

Compound | Inhibition (Plasmodium falciparum [1]) [%] | Inhibition (Plasmodium falciparum [2]) [%] | Inhibition (HepG2) [%]
COc1cccc(NC(=O)c2ccc(NCCCN3CCC(C)CC3)c([N+](=O)[O-])c2)c1 | 100 | 46 | 9
O=C(Nc1ccc(-c2cccc(-c3nc4cc(F)ccc4[nH]3)c2)cc1)c1cnn2cccnc12 | 98 | 25 | 10
CC(=O)c1ccc(-c2ccccc2)s1 | 92 | 2 | 0
Cc1cccc(CNc2nc(C)cc(NCCC(=O)NCCOc3ccccc3)n2)c1.O=C(O)C(F)(F)F | 98 | 14 | 18
CC[C@H](C)CNC(=O)c1cncc(-c2ccc(CNCC3CNCCCO3)cc2)c1.O=C(O)C(F)(F)F (stereo partly drawn) | 100 | 0 | 0
CN(C)c1ccc(NC(=O)Nc2ccnc3ccc(Br)cc23)cc1.Cl | 91 | 21 | 0
C=CCn1c(=N)c(C(=O)NCc2ccc(F)cc2)cc2c(=O)n3cccc(C)c3nc21 | 92 | 11 | 16
O=C(NCc1cccc(F)c1)Nc1ccc(-c2ccc(-c3nc4cc(C(F)(F)F)ccc4[nH]3)cc2)cc1 | 100 | 24 | 46
Cc1nnsc1C(=O)Nc1cccc(-c2cccc(-c3nc4cc(C(F)(F)F)ccc4[nH]3)c2)c1 | 100 | 100 | 70
CCn1c(Cc2ccccc2)nnc1SCC(=O)N1c2ccccc2Sc2ccccc21 | 99 | 96 | 0
O=C(NCCCCN1CCC(c2c[nH]c3ccc(-c4ccccc4)cc23)CC1)c1ccc(-c2ccccc2)cc1.O=C(O)C(=O)O | 97 | 40 | 48
Cl.O=C(Nc1ccc(Cl)cc1)Nc1cccc(-c2cc(CNCCc3ccccc3)oc2-c2ccncc2)c1 | 100 | 92 | 40
COc1ccc(NC(=O)c2ccc(NC(=O)c3ccc(Cl)cc3)cc2)cc1N1CCN(C)CC1 | 98 | 40 | 23
CCc1c[nH]c2c(N(c3ccccc3)S(C)(=O)=O)cc(C(=O)N[C@@H](Cc3ccccc3)[C@H](O)CNCc3cccc(C(F)(F)F)c3)cc12.O=CO | 93 | 98 | 20
c1cncc(NCc2ccc(-c3cc4ccncc4cc3OC3CCNCC3)s2)c1 | 100 | 19 | 4
O=C(O)C(F)(F)F.Oc1ccc(CN2CCC(NCc3cccc4ccccc34)CC2)cc1 | 97 | 8 | 8

Compound | Inhibition (Plasmodium falciparum [1]) [%] | Inhibition (Plasmodium falciparum [2]) [%] | Inhibition (HepG2) [%]
CCNc1cc(C(=O)N[C@@H](Cc2ccccc2)[C@H](O)CN[C@H](C)C(C)(C)C)cc(N2CCCCS2(=O)=O)c1.Cl | 95 | 41 | 4
CCOc1cc(C(=O)Nc2ccccc2N2CCN(S(C)(=O)=O)CC2)cc(OCC)c1OCC | 91 | 80 | 0
CCc1cc(OC)ccc1C1CCN(CCCCNC(=O)c2ccc(NC(=O)c3ccc(Cl)cc3)cc2)CC1.Cl | 95 | 61 | 23
Cc1cc2nc(-c3ccc(C(=O)NC4CCN(Cc5ccccc5)CC4)cc3)[nH]c2cc1C | 93 | 99 | 0
Oc1ccc2ncnc(Nc3ccc(OCc4cccc(F)c4)c(Cl)c3)c2c1 | 100 | 30 | 24
CCN(Cc1ccccc1)C1CCN(Cc2cc(Br)ccc2O)CC1.O=C(O)C(=O)O | 97 | 97 | 6
O=C(O)C(F)(F)F.c1cc(-c2ccc(CNCc3ccsc3)cc2)cc(-c2nc3ccccc3[nH]2)c1 | 100 | 82 | 46
COc1ccc2nccc([C@@H](O)CN3CCC(NCc4ccc5cccc(O)c5n4)CC3)c2n1.CS(=O)(=O)O | 94 | 13 | 8
CCc1sc(N2CCN(C)CC2)nc1C(=O)NCCc1ccc(Cl)c(Cl)c1.O=C(O)C(F)(F)F | 92 | 49 | 5
CN(C)CCCOc1cccc(NC(=O)Nc2ccc(-c3ccccc3)cc2)c1.O=C(O)C(F)(F)F | 91 | 14 | 9
CN(C)c1ccc(-c2ccc(C(=O)NC3CCN(Cc4ccccc4)CC3)s2)cc1.O=C(O)C(F)(F)F | 92 | 10 | 20
CCNc1cc(C(=O)N[C@@H](Cc2ccc(Cl)cc2)[C@H](O)CNC2CCCCC2)cc(N2CCCCS2(=O)=O)c1.Cl | 98 | 99 | 6
CCOc1ccc2c(=NN=Cc3cccc(OC)c3)cc(C)[nH]c2c1 | 97 | 81 | 38
COc1cc2c(cc1OC)CN(CCc1ccc(NC(=O)c3cc4cc(OC(F)(F)F)ccc4[nH]3)cc1)CC2 | 99 | 20 | 36
Cc1nc(-c2nc(N3CCOCC3)ncc2-c2ccsc2)sc1C | 89 | 75 | 5
